IDE cell inh: inhibits human insulin-degrading enzyme in HEK cells; P14735; FAbetaB cleavage, fluorescence polarization; inhibition, % at 5.59 µM; actives 0.41% (n = 320,000); AID 434962;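 active = percent inhibition above the average of all tested compounds plus 3 SD, set per screening campaign, cut at about 16% in these data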;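 note: IDE supplied by intact live HEK cells; FP after avidin binding of uncleaved biotin substrate so inhibition keeps polarization high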
Target sequence (P14735 whole entry, looked up): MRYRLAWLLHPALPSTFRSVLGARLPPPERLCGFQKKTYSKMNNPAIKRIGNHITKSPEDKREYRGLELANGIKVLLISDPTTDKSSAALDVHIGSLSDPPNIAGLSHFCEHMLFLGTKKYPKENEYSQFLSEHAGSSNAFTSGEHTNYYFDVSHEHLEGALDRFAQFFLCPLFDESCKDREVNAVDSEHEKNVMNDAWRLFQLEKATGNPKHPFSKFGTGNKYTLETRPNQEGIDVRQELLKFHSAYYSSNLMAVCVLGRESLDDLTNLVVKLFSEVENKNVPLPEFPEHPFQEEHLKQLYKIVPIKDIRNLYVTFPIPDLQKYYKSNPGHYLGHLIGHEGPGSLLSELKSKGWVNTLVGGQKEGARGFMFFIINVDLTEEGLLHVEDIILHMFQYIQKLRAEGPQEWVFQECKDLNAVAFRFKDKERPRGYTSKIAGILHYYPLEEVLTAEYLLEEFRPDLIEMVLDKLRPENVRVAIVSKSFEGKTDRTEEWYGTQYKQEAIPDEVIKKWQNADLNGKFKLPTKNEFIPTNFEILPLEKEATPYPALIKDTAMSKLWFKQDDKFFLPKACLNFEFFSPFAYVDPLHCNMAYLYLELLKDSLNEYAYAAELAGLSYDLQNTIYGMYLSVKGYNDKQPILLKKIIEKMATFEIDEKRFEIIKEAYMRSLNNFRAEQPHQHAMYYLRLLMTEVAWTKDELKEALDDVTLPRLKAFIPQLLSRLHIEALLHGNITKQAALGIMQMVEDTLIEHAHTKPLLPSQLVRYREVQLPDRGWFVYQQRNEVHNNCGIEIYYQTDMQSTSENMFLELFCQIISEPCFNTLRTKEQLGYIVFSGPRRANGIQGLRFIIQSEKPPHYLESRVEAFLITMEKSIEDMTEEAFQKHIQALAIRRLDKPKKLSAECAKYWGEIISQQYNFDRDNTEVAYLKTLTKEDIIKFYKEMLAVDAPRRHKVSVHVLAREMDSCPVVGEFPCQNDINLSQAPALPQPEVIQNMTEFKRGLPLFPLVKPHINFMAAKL
ANO1 activ: activates or potentiates the mouse TMEM16A chloride channel | Q8BHY3 | HEK293 TMEM16A/YFP-H148Q/I152L, iodide quench fluorescence; stronger effect = lower value | B-score at 10 µM | actives 0.3% (n = 340,000) | AID 623877;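 active = fluorescence-ratio B-score plate-corrected deviation score at least 3 library SD below zero, with starting fluorescence score within 5 deviations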;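 note: channel opened by trigger with iodide after compound preincubation; score built on the fluorescence ratio of max minus min over baseline; more negative score means more quench and so TMEM16A activation or potentiation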
CHT block: human CHT choline transport inhibition. CHT-expressing cells, membrane potential dye, choline response; stronger effect = lower value. actives 0.86% (n = 310,000). AID 488975. Q9GZV3. B-score at 10 µM;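 active = B-score over 3 SD under the library average, and starting fluorescence ratio not unusually high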;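 note: choline stimulus applied at its EC90 after an EC20 pre-addition; B-score computed on integrated fluorescence ratio after choline addition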
TMEM16A inh: inhibitors of mouse TMEM16A calcium-activated chloride channel; HEK293 TMEM16A/YFP iodide influx fluorescence, ionomycin; normalized B-score (activity score, 25-100; higher = stronger inhibition) at 10 µM; Q8BHY3; actives 1.2% (n = 310,000);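 active = ratio plate-corrected score three or more library SD toward inhibition, starting fluorescence score within five deviations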;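 note: score derived from kinetic fluorescence span divided by baseline fluorescence per well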
CHT allo act: allosterically activates the human high affinity choline transporter. Q9GZV3. B-score at 10 µM. actives 0.49% (n = 310,000). CHT-expressing cells, membrane potential dye, choline EC20; stronger effect = higher value; LV-AA mutant CHT in HEK293 cells;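 active = initial fluorescence not abnormally high and integrated response B-score, plate-corrected, over 3 SD above library mean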
IDE cell activ: IDE (human) activation, cell-based; P14735; HEK cells, FAbeta-B cleavage, fluorescence polarization; 0% vehicle, 100% cell-free pure enzyme wells; activation, % at 5.96 µM; AID 493087; actives 0.073% (n = 340,000);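 active = activation above the mean of all tested compounds plus 3 SD, set per screening campaign, cut at about 17% in these data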
A number is an active result. An excerpt weighted towards active compounds, which were near 2.7% of everything screened.

CC(C)(C)n1cnc2cc(NCc3ccc(Br)cc3)ccc21 was read as IDE cell inh inactive, ANO1 activ -9, CHT block inactive, TMEM16A inh inactive, CHT allo act inactive and IDE cell activ inactive.
Cc1nc2ccccc2c2oc(C(=O)NCC3COc4ccccc4O3)cc12 (configuration not stated) was read as IDE cell inh inactive, ANO1 activ inactive, CHT block inactive, TMEM16A inh 25, CHT allo act inactive and IDE cell activ inactive.
For COc1ccc(C(=O)[C@@H]2CC[C@](C)(C(=O)O)C2(C)C)cc1 the results were IDE cell inh inactive, ANO1 activ inactive, CHT block inactive, TMEM16A inh inactive, CHT allo act inactive and IDE cell activ inactive.
`COC(=O)[C@@H]1[C@@H](C#N)C2(c3ccccc3-c3ccccc32)N(c2ccc(Cl)cc2)N1C#N` gave IDE cell inh inactive, ANO1 activ inactive, CHT block inactive, TMEM16A inh 25, CHT allo act inactive and IDE cell activ inactive.
c1ccc(-c2csc3nnc(SCc4ccc5c(c4)OCCO5)n23)cc1 was read as IDE cell inh inactive, ANO1 activ inactive, CHT block inactive, TMEM16A inh 25, CHT allo act inactive and IDE cell activ inactive.
`Cc1cc(C)n2c3c(c(C#N)c2n1)CCCC3` gave IDE cell inh inactive, CHT block inactive, TMEM16A inh inactive, CHT allo act inactive and IDE cell activ inactive.
Cc1ccc(Cn2nc(C)c(C(=O)N3CCN(S(=O)(=O)/C=C/c4ccccc4)CC3)c2C)cc1 was read as IDE cell inh inactive, ANO1 activ inactive and IDE cell activ 32.8.
Screening CC(C)Cc1nc2oc3c(NCC(C)O)ncnc3c2c2c1CCCC2 (configuration not stated) returned IDE cell inh inactive, ANO1 activ inactive, CHT block -7.6, TMEM16A inh inactive, CHT allo act inactive and IDE cell activ inactive.
CCCCCCC(NC(=O)c1ccc(C)cc1)C(=O)O (configuration not stated) was read as ANO1 activ inactive and IDE cell activ inactive.
For C[C@@H](C(=O)NCCc1ccccc1F)N1C(=O)N2CCc3c([nH]c4ccccc34)[C@@]2(C)C1=O the results were IDE cell inh inactive, ANO1 activ inactive, CHT block inactive, TMEM16A inh 25, CHT allo act inactive and IDE cell activ inactive.
CC(C)N1CCc2c(sc(NC(=O)c3ccc(S(=O)(=O)N4CCOCC4)cc3)c2C(N)=O)C1 was read as IDE cell inh inactive, ANO1 activ inactive, CHT block inactive, TMEM16A inh inactive, CHT allo act inactive and IDE cell activ inactive.
For O=C(N/N=C/c1cn(-c2ccccc2)nc1-c1ccc2c(c1)OCCO2)c1ccncc1 the results were IDE cell inh inactive, ANO1 activ inactive, CHT block inactive, TMEM16A inh inactive, CHT allo act inactive and IDE cell activ 26.
For O=C(Nc1ccc2c(c1)OCO2)c1cnc(Cl)c(Cl)c1 the results were ANO1 activ inactive and IDE cell activ inactive.
Screening Cc1ccccc1-n1c2nc(=O)n(C)c(=O)c-2cc2ccccc21 returned IDE cell inh inactive, ANO1 activ inactive, CHT block inactive, TMEM16A inh 100, CHT allo act inactive and IDE cell activ inactive.
`CC(=O)N(CCC(c1ccccc1)c1ccco1)Cc1cccs1` (configuration not stated) gave IDE cell inh inactive, ANO1 activ inactive, CHT block inactive, TMEM16A inh inactive, CHT allo act inactive and IDE cell activ inactive.
`COc1ccc(-c2nn(-c3ccccc3)cc2/C=N/NC(=O)c2ccc(Br)o2)cc1` gave IDE cell inh inactive, ANO1 activ inactive, CHT block inactive, TMEM16A inh 100, CHT allo act inactive and IDE cell activ inactive.
For O=C(COC(=O)c1ccc2c(c1)OCO2)Nc1ccccc1Cl the results were IDE cell inh inactive, ANO1 activ inactive and IDE cell activ inactive.
`CN1CCN(C(=O)c2cnn3c(C(F)(F)F)cc(-c4cccs4)nc23)CC1` gave IDE cell inh inactive, ANO1 activ inactive, CHT block inactive, TMEM16A inh inactive, CHT allo act inactive and IDE cell activ inactive.
CC(=O)Oc1ccc(C2(C)CC(C)(C)Oc3cc(OC(C)=O)ccc32)c(OC(C)=O)c1 (configuration not stated) was read as IDE cell inh inactive, ANO1 activ inactive, CHT block inactive, TMEM16A inh inactive, CHT allo act inactive and IDE cell activ inactive.
Screening COc1cccc(OC)c1C(=O)NNC(=O)c1cccc(COc2ccc3c(c2)CCC3)c1 returned IDE cell inh inactive, ANO1 activ inactive, CHT block inactive, TMEM16A inh 25, CHT allo act inactive and IDE cell activ inactive.
Screening CCC(/C=N/NC(=O)C(N)=O)CC returned IDE cell inh inactive, ANO1 activ -5.3, CHT block inactive, TMEM16A inh inactive, CHT allo act inactive and IDE cell activ inactive.
Screening Cc1nn(-c2ccccc2)c(C)c1NC(=O)COC(=O)c1cc(Br)ccc1O returned IDE cell inh inactive, ANO1 activ inactive, CHT block inactive, TMEM16A inh inactive, CHT allo act inactive and IDE cell activ inactive.
For Cn1c(N/N=C/c2cc3ccccc3nc2Cl)nc2ccccc21 the results were IDE cell inh inactive, ANO1 activ inactive, CHT block inactive, TMEM16A inh inactive, CHT allo act inactive and IDE cell activ inactive.
For O=S(=O)(Nc1cccc(S(=O)(=O)N2CCCCC2)c1)c1ccc(Cl)s1 the results were IDE cell inh inactive, ANO1 activ inactive and IDE cell activ inactive.
For C/C(=N\NC(=O)c1ccc(CN2CCc3ccccc3C2)cc1)c1ccccc1O the results were IDE cell inh inactive, ANO1 activ inactive, CHT block inactive, TMEM16A inh 100, CHT allo act inactive and IDE cell activ inactive.
For c1ccc(Cn2cnc3ccccc32)cc1 the results were IDE cell inh inactive, ANO1 activ inactive, CHT block inactive, TMEM16A inh inactive, CHT allo act inactive and IDE cell activ inactive.
`CCOc1ccc(OCCC(=O)Nc2cccc(S(=O)(=O)N3CCCC3)c2)cc1` gave ANO1 activ inactive and IDE cell activ inactive.

Compound activity (PubChem)
